HIV RNase H inh-1 – inhibitors of HIV-1 reverse transcriptase RNase H; RT-RNase H RNA/DNA duplex cleavage, fluorescence; inhibition, % at 10 µM; hit rate 1.9% among 65,000; AID 565; in the data active = inhibition above about 50%
HIV RNase H inh-2 – confirmation of HIV-1 reverse transcriptase RNase H inhibitors; inhibition, % at 10 µM; Recombinant RT RNase H, fluorescent RNA/DNA duplex cleavage; AID 651; hit rate 39% among 1,000; shares compounds with HIV RNase H inh-1; in the data active = inhibition above about 48%; inconclusive = no clear call, values can overlap the other calls
Active calls of the source: *; ? = inconclusive. The full list was thinned out, with hits kept by preference.

SMILES | HIV RNase H inh-1 | others
CCOC(=O)c1c(N)sc2c1CCS(=O)(=O)C2 | 46.0
COc1ccc(S(=O)(=O)N2CCSC2c2ccc(N)cc2)cc1 (stereo not given) | -17.7
CCCCC[C@H](O)/C=C/[C@H]1C=CC(=O)[C@@H]1C/C=C\CCCC(=O)O | 77.2* | HIV RNase H inh-2=66.9*
CCC(=O)/C=C1\Sc2ccc(OC)cc2N1CC | -4.6
O=c1c2cc(-c3ccccc3)sc2ncn1/N=C/c1ccco1 | 16.6
COc1ccc(OC)c(N2C(=O)CC(C(C)c3ccccc3)C2=O)c1 (stereo not given) | 7.0
O=S(=O)(Cc1ccc(Cl)cc1)N1CCCC1 | -8.4
Cc1noc(C)c1CSc1ccccc1C(=O)Nc1nccs1 | -16.6
Cc1ccc(CNC(=O)c2ccc(CN3CCOCC3)cc2)cc1 | -3.8
Cc1nn(-c2ccccc2)c2sc(C(=O)OC3CCOC3=O)cc12 (stereo not given) | -44.0
O=CN(Cc1ccco1)C1(C(=O)NC2CCCCC2)CCCCC1 | -2.1
O=C(Nc1ccccc1)Nc1ccccn1 | -9.9
CCOc1ccc(C2C(C#N)=C(N)SC(N)=C2C#N)cc1OC | 68.8* | HIV RNase H inh-2=4.6
CCOc1ccc(N2CC(C(=O)Nc3cccc(C)c3C)CC2=O)cc1 (stereo not given) | -2.8
O=S(=O)(/C=C/c1ccccc1)Nc1ccc2c(c1)OCO2 | -13.6
Cn1c(SCC(=O)Nc2cc(=O)n(C)c(=O)n2C)nnc1C12CC3CC(CC(C3)C1)C2 | 18.7
Cc1cc(NC(=O)CC(CN(C)S(=O)(=O)c2ccccc2)c2ccccc2)no1 (stereo not given) | 5.0
O=C1COc2ccc(OCc3ccc(F)cc3)cc21 | -24.1
COc1cccc(C(=O)Cn2c(=O)n(CC3CCCO3)c(=O)c3ccccc32)c1 (stereo not given) | -2.5
COc1cc(N2CCCC2)c(OC)cc1/C=c1/sc2nc3ccccc3n2c1=O | 9.6
Cc1cccc(-c2c3c(=O)n(C)c(=O)n(C)c3cn2CC2CCCO2)c1 (stereo not given) | -4.0
COc1cc(NC(=O)c2cc(C(C)C)on2)cc(OC)c1OC | -4.6
CN1/C(=N\O)c2cccc3cccc1c23 | 61.4* | HIV RNase H inh-2=1.7
O=C(CN1CCOCC1)Nc1cccc(Cl)c1Cl | -11.1
Cc1sccc1C1C(C#N)=C(N)SC(N)=C1C#N | 59.9* | HIV RNase H inh-2=2.3
SMILES | HIV RNase H inh-1 | others
Cc1ccc(NC(=O)c2cc(-c3cccc(O)c3)on2)cc1C | 0.9
COc1ccc(N2CCN(c3ncnc4c3cnn4-c3ccc(C)cc3C)CC2)cc1 | 3.8
COC(=O)c1ccc(OCCN2C3=NCCN3c3ccccc32)cc1 | -9.3
O=C(Nc1nc(NC(=O)c2ccco2)n(-c2ccccc2)n1)c1ccccc1 | 52.7* | HIV RNase H inh-2=29.3
Cc1nn(CC(=O)Nc2cccnc2N2CCOCC2)c(=O)c2ccccc12 | -6.0
COc1ccc(-c2nc(CS(=O)(=O)CC(=O)NCCc3cc(OC)ccc3OC)c(C)o2)cc1 | -6.6
CCn1c(SCC(=O)Nc2nonc2C)nnc1-c1ccco1 | 1.4
COc1ccc(NC(=O)CSc2nnc(CNc3ccc(F)cc3)o2)c(OC)c1 | 1.0
O=C(C1CC1)N1CCc2cc(Br)cc(S(=O)(=O)NCC3COc4ccccc4O3)c21 (stereo not given) | -39.7
CCN(CC)C(=O)C(C)OC(=O)c1ccc(O)cc1 (stereo not given) | 0.1
CCOC(=O)C1=C(C)OC(N)=C(C#N)C1c1ccoc1 (stereo not given) | -89.2
O=C1c2ccccc2C(=O)N1SC1CCCCC1 | 80.2* | HIV RNase H inh-2=4.9
O=C(CN1C(=O)COc2ccccc21)N(Cc1ccccc1)Cc1ccccn1 | 84.2* | HIV RNase H inh-2=39.4
Cc1cc(NS(=O)(=O)c2ccc(NC(=O)Cc3cccs3)cc2)no1 | -7.0
C=CCn1c(Cc2c[nH]c3ccccc23)n[nH]c1=S | 53.6* | HIV RNase H inh-2=20.1
Cc1cnc(NC(=O)c2c(O)c3cccc4c3n(c2=O)CCC4)s1 | -6.2
CCCCn1c(C(C)O)nc2ccccc21 (stereo not given) | -36.2
COC(=O)c1ccc2c(=O)n(Cc3ccco3)c(SCC(=O)Nc3ccc(C)c(Cl)c3)nc2c1 | 85.4* | HIV RNase H inh-2=75.8*
Cc1ccnc(NC(=O)CCC(=O)N(CC(=O)NCC2CCCO2)Cc2ccc(F)cc2)c1 (stereo not given) | 5.0
Cc1ccc(NC(=O)Cn2c(=O)n(CCCCC(=O)NCc3ccco3)c(=O)c3ccccc32)cc1 | -13.5
COc1ccc(NCc2cc3ccccc3[nH]c2=O)cc1 | -5.9
CCOC(=O)Cc1csc(NC(=O)Cc2cccs2)n1 | 9.2
Cc1nc(SCn2nnc3ccccc3c2=O)c2c(C)c(C)sc2n1 | 13.4
CCOC(=O)C1CCN(C(=O)CN(c2cc(OC)ccc2OC)S(=O)(=O)c2ccccc2)CC1 | -15.8
Cc1cc(NC(=O)CSc2nc3c(c(=O)n2CCc2ccccc2)SC(C)C3)no1 (stereo not given) | 5.8
SMILES | HIV RNase H inh-1 | others
CCc1c(C)sc(NC(=O)c2cc(C)no2)c1C#N | 60.1* | HIV RNase H inh-2=11.8
CCOc1cc2[nH]c(=O)n(CCC(=O)NCCc3ccccc3)c(=O)c2cc1OCC | 64.4*
O=C(CCCCn1c(=O)c2ccccc2n(Cc2ccc(F)cc2Cl)c1=O)NCc1ccco1 | 7.5
CC1CCN(S(=O)(=O)c2ccc(S(=O)(=O)NCC(=O)C(C)(C)C)cc2)CC1 | 4.8
COC(=O)C1CCC(C)(C(=O)Nc2ccccc2)C1(C)C (stereo not given) | -4.0
O=C(COc1ncnc2ccccc12)N1CCN(S(=O)(=O)c2ccc(Cl)cc2)CC1 | -3.7
C=CCn1c(SCC(=O)Nc2ccccc2OC)nnc1-c1ccco1 | 7.1
CS(=O)(=O)N1CCN(C(=O)c2cc(-c3ccncc3)nc3ccc(Cl)cc23)CC1 | -1.8
O=C(Nc1ccccc1)N(O)c1ccc(Cl)cc1 | 3.6
CCn1c(-c2ccc(C(C)(C)C)cc2)n[nH]c1=S | 64.5* | HIV RNase H inh-2=9.4
COc1cccc(OC)c1OCCCOc1c(OC)cccc1OC | -16.7
N#Cc1nc(-c2ccc(OCc3ccc(Cl)cc3)cc2)oc1NCc1cccnc1 | 76.1* | HIV RNase H inh-2=64.8*
Cc1nc2nc(C)c(CCC(=O)Nc3ccc4c(c3)OCO4)c(C)n2n1 | -10.9
Cc1ccc(-c2cc(C(=O)Nc3cccnc3)c3ccccc3n2)o1 | 68.7* | HIV RNase H inh-2=31.6
O=C(Sc1nnnn1C1CCCCC1)c1cccs1 | 61.5* | HIV RNase H inh-2=40.5
COc1ccc(CCC(=O)NC2=NCCS2)cc1OC | -8.5
CCCn1c2c(c(O)c(C(=O)Nc3ccc(C)cn3)c1=O)CCCC2 | 0.8
COc1ccc(NC(=O)CSc2nnc(CNC(=O)COc3ccc(Cl)cc3)o2)c(OC)c1 | -32.7
CCN(CC)S(=O)(=O)c1ccc(NC(=O)Cn2c(=O)oc3ccccc32)cc1 | -7.1
O=C(Nc1ccc(N2CCOCC2)cc1)NC1CCCCC1 | 10.2
COc1ccc(C(=O)N2CCN(S(=O)(=O)N3CCOCC3)CC2)cc1OC | 1.1
CCC(=O)N1CCc2cc(S(=O)(=O)CCC(=O)NCCC3=CCCCC3)ccc21 | -1.4
CCOc1ccc(CCNC(=O)CCN2C(=O)COc3ccccc32)cc1OCC | 4.1
COCCCNC(=O)C1CCN(C(=O)Nc2ccc(Cl)cc2)CC1 | 3.1
O=C(O)c1cccc(N2CCCC2=O)c1 | -12.6
CN(C)CCCN1C(=O)C(=O)/C(=C(/O)c2ccc3c(c2)OCCO3)C1c1ccccn1 (stereo not given) | -7.1
CC(C(=O)NCc1ccc2c(c1)OCO2)N1c2cccc3cccc(c23)S1(=O)=O (stereo not given) | -13.9

Screening data as filed in PubChem.
